In PubChem BioAssay AID1159580 (chemical genetic matrix, 2015):
Values joined by “and” are separate entries in the source; they are usually repeats but may differ in a detail not shown here. Equal entries are not always repeated. About 2,000 (36%) of roughly 5,500 compounds were called active. Inconclusive results (about 18%) are left out. Cut-off read from the data, not from the text of the source: active = normalized growth mostly below about 0.91 (no sharp cut-off); inconclusive = no clear call, values can overlap the other calls; inactive = mostly above about 0.92. The list shows a part of the results.

Assay: chemical genetic growth profiling, strain panel (AID 1159580);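 note: tested at 20 µM; growth read once vehicle control cultures reached saturation at 30 °C; 1 = growth at the plate median or of vehicle wells; lower values mean less growth of the strain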
Conditions: S. cerevisiae deletion strains, growth OD

Measured: normalized growth

CN1C(CC(=O)c2ccccc2)CCCC1CC(O)c1ccccc1 (configuration not stated)
inactive: locus YAL013W, strain DEP1, stronger effect = lower value 1.01 | locus YAL021C, strain ccr4, stronger effect = lower value 0.974 | locus YAL026C, strain drs2, stronger effect = lower value 0.976 | locus YAL030W, strain snc1, stronger effect = lower value 0.977 | locus YBL061C, strain skt5, stronger effect = lower value 0.976 | locus YBR009C, strain hhf1, stronger effect = lower value 0.972 | locus YBR021W, strain FUR4, stronger effect = lower value 1.02 | locus YBR023C, strain chs3, stronger effect = lower value 0.977 | locus YBR171W, strain sec66, stronger effect = lower value 0.989 | locus YBR229C, strain ROT2, stronger effect = lower value 1.01 | locus YBR231C, strain swc5, stronger effect = lower value 0.978 | locus YBR279W, strain paf1, stronger effect = lower value 0.984 | locus YCL011C, strain gbp2, stronger effect = lower value 0.966 | locus YCL016C, strain dcc1, stronger effect = lower value 0.978 | locus YCL029C, strain bik1, stronger effect = lower value 0.968 | locus YCL061C, strain MRC1, stronger effect = lower value 0.993 | locus YCL069W, strain vba3, stronger effect = lower value 0.982 | locus YCR088W, strain abp1, stronger effect = lower value 0.984 | locus YDL005C, strain med2, stronger effect = lower value 0.98 | locus YDL035C, strain GPR1, stronger effect = lower value 1.01 | locus YDL040C, strain nat1, stronger effect = lower value 0.976 | locus YDL074C, strain BRE1, stronger effect = lower value 1.01 | locus YDL101C, strain DUN1, stronger effect = lower value 1.01 | locus YDL134C, strain PPH21, stronger effect = lower value 1.01 | locus YDL185W, strain tfp1, stronger effect = lower value 0.992 | locus YDL192W, strain arf1, stronger effect = lower value 0.991 | locus YDR001C, strain nth1, stronger effect = lower value 0.979 | locus YDR069C, strain doa4, stronger effect = lower value 0.999 | locus YDR101C, strain arx1, stronger effect = lower value 0.97 | locus YDR137W, strain rgp1, stronger effect = lower value 0.918 | locus YDR150W, strain NUM1, stronger effect = lower value 1.02 | locus YDR159W, strain sac3, stronger effect = lower value 0.959 | locus YDR162C, strain NBP2, stronger effect = lower value 1.01 | locus YDR195W, strain ref2 0.928 | locus YDR297W, strain sur2, stronger effect = lower value 0.98 | locus YDR318W, strain mcm21, stronger effect = lower value 0.994 | locus YDR334W, strain swr1, stronger effect = lower value 0.975 | locus YDR335W, strain msn5, stronger effect = lower value 0.986 | locus YDR388W, stronger effect = lower value 0.975 | locus YDR392W, strain spt3, stronger effect = lower value 0.934 | locus YDR502C, strain sam2, stronger effect = lower value 0.98 | locus YEL003W, strain gim4, stronger effect = lower value 0.991 | locus YEL037C, strain rad23, stronger effect = lower value 0.984 | locus YEL061C, strain CIN8 (second series), stronger effect = lower value 0.966 | locus YEL061C, strain CIN8, stronger effect = lower value 1.01 | locus YER015W, strain faa2, stronger effect = lower value 0.989 | locus YER016W, strain bim1, stronger effect = lower value 0.98 | locus YER110C, stronger effect = lower value 0.981 | locus YER111C, strain swi4, stronger effect = lower value 0.98 | locus YER155C, strain BEM2 (second series), stronger effect = lower value 0.982 | locus YER155C, strain BEM2, stronger effect = lower value 1.01 | locus YER167W, strain BCK2, stronger effect = lower value 1.02 | locus YFR010W, strain ubp6, stronger effect = lower value 0.967 | locus YGL078C, strain dbp3, stronger effect = lower value 0.977 | locus YGL086W, strain mad1, stronger effect = lower value 0.997 | locus YGL167C, strain pmr1, stronger effect = lower value 0.963 | locus YGL173C, strain kem1, stronger effect = lower value 0.982 | locus YGL227W, strain vid30, stronger effect = lower value 0.962 | locus YGL240W, strain doc1, stronger effect = lower value 0.981 | locus YGL248W, strain PDE1, stronger effect = lower value 1.02 | locus YGL253W, strain hxk2, stronger effect = lower value 0.991 | locus YGR078C, strain PAC10, stronger effect = lower value 0.996 | locus YGR135W, strain pre9, stronger effect = lower value 0.968 | locus YGR229C, strain SMI1, stronger effect = lower value 0.967 | locus YGR252W, strain gcn5, stronger effect = lower value 1 | locus YHR013C, strain ard1, stronger effect = lower value 0.952 | locus YHR027C, strain rpn1, stronger effect = lower value 0.973 | locus YHR030C, strain SLT2, stronger effect = lower value 1.01 and 0.976 | locus YHR079C, strain IRE1 (second series), stronger effect = lower value 0.985 | locus YHR079C, strain IRE1, stronger effect = lower value 0.983 | locus YHR094C, strain hxt1, stronger effect = lower value 0.988 | locus YHR129C, strain ARP1, stronger effect = lower value 1.01 | locus YHR142W, strain chs7, stronger effect = lower value 0.999 | locus YHR200W, strain rpn10, stronger effect = lower value 0.989 | locus YIL066C, strain RNR3, stronger effect = lower value 1.01 | locus YIL073C, strain SPO22, stronger effect = lower value 1.02 | locus YIL125W, strain kgd1, stronger effect = lower value 1 | locus YIR030C, strain dcg1, stronger effect = lower value 0.993 | locus YJL092W, strain hpr5, stronger effect = lower value 0.982 | locus YJL095W, strain BCK1 (second series), stronger effect = lower value 0.979 | locus YJL095W, strain BCK1, stronger effect = lower value 0.975 and 0.978 | locus YJL115W, strain asf1, stronger effect = lower value 0.978 | locus YJL129C, strain trk1, stronger effect = lower value 0.974 | locus YJL134W, strain LCB3, stronger effect = lower value 1.01 | locus YJL154C, strain vps35, stronger effect = lower value 0.97 | locus YJL164C, strain tpk1, stronger effect = lower value 0.996 | locus YJL166W, strain qcr8, stronger effect = lower value 0.984 | locus YJL168C, strain set2, stronger effect = lower value 0.99 | locus YJL187C, strain SWE1 (second series), stronger effect = lower value 0.996 | locus YJL187C, strain SWE1, stronger effect = lower value 0.975 | locus YJR043C, strain POL32, stronger effect = lower value 1 | locus YJR066W, strain TOR1, stronger effect = lower value 0.935
